Source: PubChem BioAssay (NCATS)
Inconclusive results are not listed. A call without a number means that no potency is given here. Values without a mark were called inactive. Active and inactive are the calls of the source. Calls follow the shape of the dose curve; as a rule, active = well fitted curve in the direction sought with a large enough effect; inconclusive = small, poorly fitted or top-dose-only effect, or another doubt; inactive = no such curve, though single readings can be large; an effect the other way counts as inactive or inconclusive.

Tests used:
[1] = molecular target: Rap guanine nucleotide exchange factor 3 (Homo sapiens) (UniProt O95398); test: Confirmatory qHTS for antagonist of cAMP-regulated guanine nucleotide exchange factor 3 (EPAC1) (AID 1645880); settings: EPAC1 Rap1B-BODIPY-GDP exchange, fluorescence; activity, negative = inhibition: at 115 µM (top of the series); also: nearly all actives have a fitted effect of over 55% in size
Method in brief: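 Nucleotide exchange uses 100 nM EPAC1, 250 nM RAP1B-BODIPY-GDP and 50 uM GDP, with compounds in a concentration-titration series. After 5 min at room temperature, fluorescence (480 nm ex/540 nm em) is read every 5 min for 30 min. Data are normalized to control ATA and DMSO.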

[2] = molecular target: Rap guanine nucleotide exchange factor 3 (Homo sapiens) (UniProt O95398); test: Confirmatory qHTS for agonist of cAMP-regulated guanine nucleotide exchange factor 3 (EPAC1) (AID 1645881); also: nearly all actives have a fitted effect of over 75% in size;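 as to activation: EPAC1 catalysed release of BODIPY-GDP from Rap1B seen as fluorescence loss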
[3] = molecular target: Rap guanine nucleotide exchange factor 4 (Homo sapiens) (UniProt Q8WZA2); test: Confirmatory qHTS for agonist of cAMP-regulated guanine nucleotide exchange factor 4 (EPAC2) (AID 1645884);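 also: nucleotide exchange releases bodipy-GDP from Rap1 and this lowers its fluorescence; nearly all actives have a fitted effect of over 65% in size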
[4] = molecular target: Rap guanine nucleotide exchange factor 4 (Homo sapiens) (UniProt Q8WZA2); test: Confirmatory qHTS for antagonist of cAMP-regulated guanine nucleotide exchange factor 4 (EPAC2) (AID 1645885); also: nearly all actives have a fitted effect of over 25% in size
[5] = molecular target: Rap guanine nucleotide exchange factor 3 (Homo sapiens) (UniProt O95398); test: Counterscreen qHTS for agonist of cAMP-regulated guanine nucleotide exchange factor 3 (EPAC1) (AID 1645889); also: nearly all actives have a fitted effect of over 40% in size
Method in brief: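 Measured: fluorescence of BODIPY-GDP bound to Rap1B, which falls as exchange proceeds. Conditions include 50 uM competing GDP, 5 and 30 min reads, and a later cAMP challenge for antagonist detection.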
Potency is read from the fitted curve at half-maximal effect.

Sequence of Rap guanine nucleotide exchange factor 3 (Homo sapiens) (O95398 whole entry, looked up): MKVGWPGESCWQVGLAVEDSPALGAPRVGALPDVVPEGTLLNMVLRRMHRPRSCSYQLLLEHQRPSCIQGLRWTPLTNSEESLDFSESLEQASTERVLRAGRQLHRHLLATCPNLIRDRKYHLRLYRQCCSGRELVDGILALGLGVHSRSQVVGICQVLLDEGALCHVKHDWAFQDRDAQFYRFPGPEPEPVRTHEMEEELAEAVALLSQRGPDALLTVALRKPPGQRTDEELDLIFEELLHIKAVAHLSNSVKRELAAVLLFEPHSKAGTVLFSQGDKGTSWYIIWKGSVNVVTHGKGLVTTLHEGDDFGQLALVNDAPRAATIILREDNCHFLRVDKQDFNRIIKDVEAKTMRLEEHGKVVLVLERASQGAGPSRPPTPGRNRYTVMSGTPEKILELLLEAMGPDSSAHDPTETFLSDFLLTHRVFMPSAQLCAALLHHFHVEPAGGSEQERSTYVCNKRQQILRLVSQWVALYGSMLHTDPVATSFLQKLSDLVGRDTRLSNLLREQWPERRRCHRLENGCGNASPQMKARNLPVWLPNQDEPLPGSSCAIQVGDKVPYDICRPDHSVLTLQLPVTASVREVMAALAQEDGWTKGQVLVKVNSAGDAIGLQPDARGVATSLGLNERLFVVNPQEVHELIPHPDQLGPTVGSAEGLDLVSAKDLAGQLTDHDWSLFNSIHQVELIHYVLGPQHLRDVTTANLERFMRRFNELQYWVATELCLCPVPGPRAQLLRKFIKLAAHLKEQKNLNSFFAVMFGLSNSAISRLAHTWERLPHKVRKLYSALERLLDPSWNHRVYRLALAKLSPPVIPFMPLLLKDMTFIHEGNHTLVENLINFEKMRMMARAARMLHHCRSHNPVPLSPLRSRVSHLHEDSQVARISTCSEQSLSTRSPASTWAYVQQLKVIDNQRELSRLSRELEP
Sequence of Rap guanine nucleotide exchange factor 4 (Homo sapiens) (Q8WZA2 whole entry, looked up): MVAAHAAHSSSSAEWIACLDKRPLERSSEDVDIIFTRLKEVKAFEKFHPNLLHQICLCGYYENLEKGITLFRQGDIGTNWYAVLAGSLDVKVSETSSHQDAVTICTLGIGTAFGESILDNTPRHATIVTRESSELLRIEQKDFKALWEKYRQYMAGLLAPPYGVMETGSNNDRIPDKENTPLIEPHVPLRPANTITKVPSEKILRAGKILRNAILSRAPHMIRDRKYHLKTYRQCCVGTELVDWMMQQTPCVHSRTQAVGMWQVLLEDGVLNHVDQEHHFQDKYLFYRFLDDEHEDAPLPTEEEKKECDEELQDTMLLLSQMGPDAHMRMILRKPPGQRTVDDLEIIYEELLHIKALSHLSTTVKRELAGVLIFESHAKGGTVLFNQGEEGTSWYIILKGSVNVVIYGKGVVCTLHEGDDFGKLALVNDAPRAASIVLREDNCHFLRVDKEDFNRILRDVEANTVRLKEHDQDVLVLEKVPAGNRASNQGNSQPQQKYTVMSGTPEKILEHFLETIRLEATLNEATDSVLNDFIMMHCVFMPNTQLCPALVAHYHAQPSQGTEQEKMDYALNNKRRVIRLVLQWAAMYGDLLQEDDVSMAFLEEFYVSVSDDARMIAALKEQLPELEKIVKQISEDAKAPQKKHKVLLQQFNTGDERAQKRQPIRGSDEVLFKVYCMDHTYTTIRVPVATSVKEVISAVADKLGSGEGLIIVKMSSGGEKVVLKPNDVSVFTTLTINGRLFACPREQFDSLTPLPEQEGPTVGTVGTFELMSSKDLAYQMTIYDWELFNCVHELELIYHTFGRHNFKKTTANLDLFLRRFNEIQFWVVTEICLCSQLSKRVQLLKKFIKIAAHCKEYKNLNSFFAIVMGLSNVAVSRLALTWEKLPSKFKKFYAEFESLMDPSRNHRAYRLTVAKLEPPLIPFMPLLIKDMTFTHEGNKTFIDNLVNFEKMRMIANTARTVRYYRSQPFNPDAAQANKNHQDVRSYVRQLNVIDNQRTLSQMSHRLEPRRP

Structure (SMILES)	Potency [1]	Potency [2]	Potency [3]	Potency [4]	Potency [5]	outcome [4]	activation [3]	activation [5]
CCOc1ccc2oc(C(=O)N(C)CC(=O)Nc3ccc(OCC)c(OCC)c3)c(C)c2c1	inactive	inactive	inactive	inactive	inactive	–	–	–
CC(C)Cn1c(SC(C)C(=O)NCC2CCCO2)nc2ccc(Cl)cc2c1=O (stereo not given)	inactive	inactive	inactive	5.36 µM (active)	inactive	–	–	–
CCN(CC(=O)Nc1ccc(OC)cc1)C(=O)Cc1cccs1	67.5 µM (active)	inactive	inactive	inactive	inactive	–	–	–
CCOc1nc(C)cc(C)c1S(=O)(=O)c1cccc(Cl)c1	inactive	inactive	inactive	19 µM (active)	inactive	–	–	–
CC(=O)c1cc(CC(=O)N2CCc3c([nH]c4ccccc34)C2c2ccccn2)cs1 (stereo not given)	inactive	inactive	inactive	inactive	inactive	–	–	–
CCC(Oc1ccccc1)C(=O)Nc1ccccc1N1CCCCC1 (stereo not given)	inactive	inactive	inactive	inactive	inactive	–	–	–
CCCCn1c(CNC(=O)C23CC4CC(CC(C4)C2)C3)nnc1SCC(=O)Nc1ccc(F)cc1	inactive	inactive	inactive	–	inactive	inactive [at 12.7 µM]	–	–
Cc1ccc(-c2ccc(CCC(=O)O)n2-c2ccc(C(C)C)cc2)cc1	75.7 µM (active)	inactive	inactive	inactive	inactive	–	–	–
COc1ccc(S(=O)(=O)Nc2c(C)nn(C)c2C)cc1Br	inactive	inactive	inactive	inactive	inactive	–	–	–
Cc1ccc(C)c(NC(=O)COC(=O)COc2cccc3c2OC(C)(C)C3)c1	inactive	inactive	–	inactive	–	–	-3.91% [at 17.1 µM, percent relative to cAMP agonist control]	3.82% [at 30.8 µM]
COc1ccc(-c2c(-c3ccccc3OC)oc3ccccc23)cn1	inactive	inactive	–	inactive	–	–	1.88% [at 17.1 µM, percent relative to cAMP agonist control]	7.21% [at 30.8 µM]
COc1cccc(CNC(=O)COc2cc3c(c4oc(=O)cc(C)c24)CCC(C)(C)O3)c1	inactive	inactive	inactive	inactive	inactive	–	–	–
CCCOc1ccc(/C(O)=C2/C(=O)C(=O)N(c3ccccn3)C2c2ccc(OC)cc2)cc1C (stereo not given)	33.8 µM (active)	inactive	inactive	inactive	inactive	–	–	–
O=C(NCCS(=O)(=O)N1CCc2ccccc2C1)c1ccccc1	inactive	inactive	inactive	inactive	inactive	–	–	–
COc1cc(NC(=O)c2ccnc(N)c2)cc(C(=O)Nc2cccc(C(F)(F)F)c2)c1	42.6 µM (active)	inactive	inactive	inactive	inactive	–	–	–
CN1CCN(C2=CC3=CC(=C(C#N)C#N)CCC3CC2)CC1 (stereo not given)	inactive	44.7 µM (active)	56.2 µM (active)	6.75 µM (active)	14.1 µM (active)	–	–	–

Structure (SMILES)	Potency [1]	Potency [2]	Potency [3]	Potency [4]	Potency [5]	outcome [4]	activation [3]	activation [5]
CC(=O)/C(C#N)=C1\NC(=O)C(Cc2cc(Cl)ccc2Cl)S1 (stereo not given)	44.7 µM (active)	inactive	–	inactive	–	–	4.95% [at 17.1 µM, percent relative to cAMP agonist control]	2.87% [at 30.8 µM]
O=C1C(Cc2ccccc2)SC(=Nc2ccccc2)N1c1ccccc1 (stereo not given)	inactive	inactive	–	inactive	–	–	1.92% [at 17.1 µM, percent relative to cAMP agonist control]	18.1% [at 30.8 µM]
CC(C)CCn1c(Oc2ccc(Cl)cc2)nc2c1c(=O)n(C)c(=O)n2C	inactive	inactive	inactive	16.9 µM (active)	inactive	–	–	–
COc1cccc(CC(=NO)c2cccc(OC)c2)c1	inactive	inactive	–	inactive	–	–	4.78% [at 17.1 µM, percent relative to cAMP agonist control]	2.23% [at 30.8 µM]
COC(=O)CSc1ncnc2scc(-c3ccccc3)c12	inactive	inactive	–	inactive	–	–	-0.952% [at 17.1 µM, percent relative to cAMP agonist control]	5.38% [at 30.8 µM]
COc1cc2nc(N3CCNCC3)nc(N)c2cc1OC	inactive	inactive	100 µM (active)	67.5 µM (active)	inactive	–	–	–
Cn1cc(C(CO)Cc2ccccc2)c2ccccc21 (stereo not given)	inactive	inactive	–	inactive	–	–	4.77% [at 17.1 µM, percent relative to cAMP agonist control]	2.04% [at 30.8 µM]
CC(C)c1ccc(NC(=O)COC(=O)C2=COCCO2)cc1	inactive	inactive	–	inactive	–	–	-5.53% [at 17.1 µM, percent relative to cAMP agonist control]	17.9% [at 30.8 µM]
CSc1ccc(C2C(C(=O)c3ccco3)=C(O)C(=O)N2c2nnc(SC)s2)cc1 (stereo not given)	33.8 µM (active)	inactive	inactive	19 µM (active)	inactive	–	–	–
C=CCN(CC=C)C(=O)COn1nnc2ccc(S(=O)(=O)N3CCOCC3)cc21	inactive	inactive	inactive	inactive	inactive	–	–	–
C/C(=N\NC(=O)CC#N)c1cc2ccc(O)cc2oc1=O	inactive	inactive	–	inactive	–	–	2.05% [at 17.1 µM, percent relative to cAMP agonist control]	-21% [at 30.8 µM]
Cc1nc2c(C(=O)NCCC3=CCCCC3)c[nH]n2c(=O)c1Cl	75.7 µM (active)	inactive	inactive	6.75 µM (active)	inactive	–	–	–
Cc1ccc(S(=O)(=O)NC2CC(=O)N(c3ccc4c(c3)OCCO4)C2)cc1 (stereo not given)	inactive	inactive	–	inactive	–	–	3.34% [at 17.1 µM, percent relative to cAMP agonist control]	22.6% [at 30.8 µM]
COc1ccc(C2CCc3cc4c(cc3C2=NO)OCO4)cc1OC (stereo not given)	inactive	inactive	–	inactive	–	–	6.77% [at 17.1 µM, percent relative to cAMP agonist control]	14.5% [at 30.8 µM]
C=CCn1cc(C(=O)NCCCOC)c(=O)c2cc(S(=O)(=O)N(CC)CC)ccc21	inactive	inactive	inactive	inactive	inactive	–	–	–
Cc1ccc(C)c(-n2c(CCC(=O)O)ccc2-c2ccc(Cl)cc2)c1	inactive	inactive	inactive	inactive	inactive	–	–	–
